# Screening results from PubChem.
# LDHA block – inhibitors of human lactate dehydrogenase A | P00338 | purified LDHA, NADH/diaphorase-resazurin fluorescence; stronger effect = lower value | activity change, % (values are at about 110 or 230 µM) | actives 0.15% (n = 480,000) | AID 1347041; in the data active means activity change below about -30%; inconclusive means mostly about -25% to -30%;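 further: plate controls were DMSO wells for no effect and wells without enzyme for full effect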
#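 Enzyme activity of human lactate dehydrogenase 5 (2 nM; 0.06 mM NADH, 0.2 mM pyruvate, 5 min, RT) is measured via a resazurin/diaphorase fluorescence readout of residual NADH.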
# Nrf2 inh – Nrf2 pathway inhibition. AID 504444. actives 2.1% (n = 360,000). A549 ARE-Fluc reporter, luciferase luminescence, 18-24 h. Potency, µM (titrated, usually from 46 µM), inactives show at the top dose activity change, negative = inhibition, usual class: inhibitors; further: potency means the concentration at half of the fitted maximal effect; on the % scale 0 is the no-effect control and ±100 the full control effect; nearly all actives have a fitted effect of over 60% in size
#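 Nrf2 activity is the BugLite luminescence, read 15 min after reagent at room temperature, following CellTiter-Fluor cytotoxicity readout (30 min, 37C). Compound titrations were applied for 18-24 h to 5000 A549 ARE_Fluc cells/well in 5% FBS OPTI-MEM.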
# A549 viability – counter-screen for Nrf2 inhibitors: cytotoxicity in A549 cells | A549 ARE-Fluc cells, CellTiter-Fluor viability, 18-24 h | AID 504648 | actives 0.16% (n = 390,000) | Potency, µM (series often up to 46 µM), without a hit: top-dose activity change, negative = cytotoxicity, usual class: inhibitors; further: potency means the concentration at half of the fitted maximal effect; on the % scale 0 is the no-effect control and ±100 the full control effect
#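 A549 ARE-Fluc cells in 5% FBS OPTI-MEM, 5000 cells/well, rested 2 h then exposed to compounds in concentration-response for 18-24 h at 37 °C. Viability by CellTiter-Fluor fluorescence (Ex 405/Em 525) after 30 min; luciferase luminescence (BugLite, 15 min, RT) read afterwards.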
# Nrf2 ARE act – activates Nrf2 signaling. AREc32 ARE-luciferase reporter (MCF7-derived line), luminescence, 24 h. Potency, µM (series often up to 46.1 µM), for inactives: at the highest dose activation, most hits filed as activators. actives 0.31% (n = 410,000); further: potency means the concentration at half of the fitted maximal effect; % of control where 0% means no effect; nearly all actives have a fitted effect of over 65% in size
#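 For detection, Steady-Glo was added and plates sat 30 min at RT; before that, AREc32_Fluc cells grown overnight in OPTI-MEM/5% FBS had been treated with 23 nL compound for 24 hr at 37 deg C.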
# 12-LOX inh – inhibitors of human 12S-lipoxygenase ALOX12; P18054; purified 12hLO, xylenol orange hydroperoxide absorbance; Potency, µM (series often up to 108 µM), for inactives: at the top dose activity change, negative = inhibition, hits mostly inhibitors; actives 1.1% (n = 580,000); further: potency means the concentration at half of the fitted maximal effect; on the % scale 0 is the no-effect control and ±100 the full control effect
# Target sequence (P18054 whole entry, looked up): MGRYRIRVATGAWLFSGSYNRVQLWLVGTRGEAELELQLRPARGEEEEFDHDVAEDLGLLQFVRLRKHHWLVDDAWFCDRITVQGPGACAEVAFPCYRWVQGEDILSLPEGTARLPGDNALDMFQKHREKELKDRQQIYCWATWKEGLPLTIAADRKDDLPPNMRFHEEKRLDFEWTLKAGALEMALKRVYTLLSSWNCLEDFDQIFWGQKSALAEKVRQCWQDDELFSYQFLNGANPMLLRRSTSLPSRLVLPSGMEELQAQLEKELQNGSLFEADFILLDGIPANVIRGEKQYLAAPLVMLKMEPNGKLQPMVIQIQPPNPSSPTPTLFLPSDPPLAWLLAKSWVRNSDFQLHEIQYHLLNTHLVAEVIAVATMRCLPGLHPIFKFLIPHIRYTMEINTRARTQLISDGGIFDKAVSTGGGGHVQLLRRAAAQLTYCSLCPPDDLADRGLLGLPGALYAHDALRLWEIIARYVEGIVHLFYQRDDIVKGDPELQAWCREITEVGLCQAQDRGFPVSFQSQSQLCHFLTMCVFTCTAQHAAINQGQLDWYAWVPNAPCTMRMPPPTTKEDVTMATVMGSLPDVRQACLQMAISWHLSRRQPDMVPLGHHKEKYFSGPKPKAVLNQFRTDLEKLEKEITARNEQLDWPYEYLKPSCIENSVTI
#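 Purified human 12hLO at 150 nM in 25 mM Hepes, 0.01% Triton X-100, pH 7.0, preincubated 15 min at room temperature with compound. Reaction started with 40 uM arachidonic acid, 30 min at room temperature. Hydroperoxide measured by Fe-xylenol orange, 573/405 nm absorbance ratio.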
# IDH1 R132H inh – inhibitors of human mutant IDH1 R132H. O75874. actives 0.093% (n = 390,000). AID 602179. IDH1-R132H enzyme, NADPH consumption, diaphorase/resazurin fluorescence. Potency, µM (highest dose often 76.6 µM), for the others: top-dose activity change, negative = inhibition, usual class: inhibitors; further: potency means the concentration at half of the fitted maximal effect; on the % scale 0 is the no-effect control and ±100 the full control effect; nearly all actives have a fitted effect of over 65% in size
#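 IDH1-R132H (0.5 ug/mL dispensed) in pH 7.5 Tris buffer was preincubated 30 min with compound, then given a substrate mix of 0.016 mM NADPH and 2 mM alpha-KG for 80 min at room temperature; remaining NADPH was read by diaphorase/resazurin fluorescence.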
# An asterisk follows results filed as active; ? = inconclusive; . = not tested or not shown; ! = a repeat was not active. Only some compounds are listed: those with a hit (about 2.7% of all), similar ones and a draw of the others. Unless noted, the call rests on the fitted dose curve; in most records, active means well fitted curve in the direction sought with a large enough effect; inconclusive means small, poorly fitted or top-dose-only effect, or another doubt; inactive means no such curve, though single readings can be large; an effect the other way counts as inactive or inconclusive.
SMILES,LDHA block,Nrf2 inh,A549 viability,Nrf2 ARE act,12-LOX inh,IDH1 R132H inh
C=C(C(=O)c1ccccc1)C(CC(=O)c1ccccc1)c1ccccc1 (stereo not drawn),0,23µM*,?,4%,-14%,2%
CCCCC(CC)C(=O)Nc1sc2c(c1C#N)CCCC2 (stereo not drawn),2,.,.,.,?,.
Fc1cccc(Nc2nc(NC3CCCC3)nc3c2cnn3-c2ccccc2)c1,4,.,.,.,?,.
Cc1cc(N2CCN(c3ccccc3)CC2)n2ncnc2n1,-5,21µM*,-5%,0%,-4%,9%
COc1cc(CNc2ccc(O)cc2)cc(Br)c1OCc1ccccc1F,32,5.2µM*,15µM*,17%,.,5%
Cn1cnnc1Sc1ccc(/C=C/C(=O)c2ccc(O)cc2)cc1[N+](=O)[O-],-1,18µM*,?,?,-2%,0%
COc1cc(OC)c(NC(=O)c2ccccc2F)cc1Cl,-2,-3%,0%,10%,-8%,0%
Cc1ccc(C)c(/C(O)=C2\C(=O)C(=O)N(c3nnc(C)s3)C2c2ccc(C(C)C)cc2)c1 (stereo not drawn),10,.,.,.,45µM*,.
N#C/C(=C\c1ccco1)Sc1nc2ccccc2s1,-6,23%,-3%,11µM*,?,6%
C=C1C(=O)C2=CC1CCC(=O)C1(C)CCC(OC(C)=O)C(C)(C)C1CC2O (stereo not drawn),-8,15µM*,?,?,5%,0%
O=C1NC[C@@H](CCCCN2C[C@H](Cc3ccc(O)cc3)N(CC3CCCCC3)C(=O)C2=O)N(CC2CCCCC2)C1=O,2,.,.,0%,22µM*,.
Cc1nn(-c2ccc(C(C)C)cc2)c(C)c1[C@@H]1C=C[C@@H](NC(=S)NC2CCCCC2)C1,.,.,.,.,40µM*,.
Cc1cc(C)c2c(CN3CCCCC3C)cc(=O)oc2c1 (stereo not drawn),-14,3%,3%,2%,?,-5%
O=C(CN1CCC(Cc2ccccc2)CC1)N1CCc2ccccc2C1,-15,-4%,-7%,4%,1µM*,-4%
COc1cc2ncnc(N3CCN(C(C)=O)CC3)c2cc1OC,-24,.,.,.,-4%,.
CN=c1scc(-c2ccc(F)cc2)n1/N=C/c1ccc(O)c(O)c1,19,21µM*,-16%,18%,45µM*,-3%
Cc1ccc(NC(=O)C2CCN(S(=O)(=O)c3ccccc3)CC2)cc1,-5,15µM*,-10%,0%,0%,19%
CC(Nc1ccccc1N1CCCCC1)C(=O)N1CCc2ccccc21 (stereo not drawn),-1,9.2µM*,-9%,0%,-2%,-5%
COC[C@@H]1CN(Cc2c(OC)cccc2OC)C[C@H]1c1ccncc1,.,.,.,.,106%,.
CC1CCN(Cc2c(C(=O)N/N=C/c3cccc(C(F)(F)F)c3)nnn2-c2nonc2N)CC1,-3,0%,3%,9%,-1%,2%
Cc1ccc(-n2ccc3nc(N4CCCC4)ncc3c2=O)cc1C,-2,.,.,.,?,.
CCc1nnc(NC(=O)c2ccc(Cl)c(S(=O)(=O)N3CCc4ccccc4C3)c2)s1,-8,18µM*,-4%,-1%,-18%,-8%
Fc1ccc2nncc(SCc3ccccc3Cl)c2c1,6,5%,13%,5.6µM*,-7%,5%
Cc1ccc(NC(=O)COc2ccccc2C(N)=O)cc1S(=O)(=O)N1CCCCCC1,-2,5.2µM*,?,-1%,-1%,2%
COC(=O)c1ccc(OC)c(CSc2nnc(COc3cccc(C)c3)o2)c1,-9,?,-14%,0%,-15%,2%
Cc1ccc2c(c1)C(Cc1nc3ccccc3c(=O)n1C)C(=O)N2Cc1ccccc1 (stereo not drawn),-9,.,.,.,-48%,.
